High-throughput results deposited in PubChem by National Center for Advancing Translational Sciences (NCATS).
The list is not random: actives were taken first. Their share in the collection is about 7.3%.
HCMV inh: human cytomegalovirus inhibition; 410,000 compounds, 4.5% hits; HFF cells, HCMV-luciferase reporter, 72 h; stronger effect = lower value; AID 1259415; activity change, negative = inhibition, % at 57.5 µM; in the data active = activity change below about -60%; inconclusive = no clear call, values can overlap the other calls; inactive = above about -39%
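Two-dose cell screen: HFF monolayers treated with compounds and infected with luciferase-expressing HCMV at 1 PFU/cell, 72 h at 37C, then lysed for luciferase measurement.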
Vaccinia mCherry: inhibitors of vaccinia virus infection (mCherry reporter signal); Potency, µM (top dose mostly 36.5 µM), for the others: at the top dose activity change, negative = inhibition, actives largely listed as inhibitors; 310,000 compounds, 0.63% hits; Vaccinia virus mCherry reporter infection, fluorescence; calls by dose curve; tested in A549 cells; note: potency is the fitted concentration of half-maximal effect; nearly all actives have a fitted effect of over 35% in size
FMDV inh: blocks foot and mouth disease virus | Potency, µM (top dose mostly 57.9 µM), for inactives: at the top dose activity change, negative = inhibition, usual class: inhibitors | 410,000 compounds, 1.2% hits | FMDV antiviral cell-based qHTS; calls by dose curve; tested in HEK293T cells; note: read-out not given here; potency is the fitted concentration of half-maximal effect; nearly all actives have a fitted effect of over 45% in size
Vaccinia Venus: vaccinia inhibition (Venus reporter); Vaccinia virus Venus reporter expression, fluorescence; Potency, µM (series often up to 36.5 µM), without a hit: at the highest dose activity change, negative = inhibition, most hits filed as inhibitors; 330,000 compounds, 0.46% hits; calls by dose curve; tested in A549 cells; note: potency is the fitted concentration of half-maximal effect; nearly all actives have a fitted effect of over 30% in size
HCV inhibitor: HCV inhibition. Huh7.5.1 HCVcc-Cre infection, luciferase reporter, 44 h. Potency, µM (highest dose often 41.8 µM), without a hit: at the top dose activity change, negative = inhibition, actives largely listed as inhibitors. 340,000 compounds, 3.4% hits. AID 651820; active = well fitted inhibition curve with a large enough effect; inconclusive = small, poorly fitted or top-dose-only effect, or another doubt; inactive = no such curve, though single readings can be large or run the other way; note: potency is the fitted concentration of half-maximal effect
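Seed cells (1,000/well) for 4 h; treat with compound and infect with HCVcc-Cre, moi about 0.5. Incubate 44 h, then detect luciferase activity.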
Active calls of the source: *; i = inactive; ? = inconclusive; nt = not tested or not shown; [ ] = dose if it differs, or a comment. % is set by controls: 0 for no effect and ±100 for the full control effect.

SMILES	HCMV inh	Vaccinia mCherry	FMDV inh	Vaccinia Venus	HCV inhibitor
CCOC(=O)c1cnc2ccc(OC(F)(F)F)cc2c1Nc1ccccc1C(=O)O	-6	9%	-21%	-8%	nt
O=C1COc2ccc(-c3csc(-c4ccc(F)cc4)n3)cc2N1	nt	-14%	nt	-13%	nt
O=C(c1cc(-c2ccc(Br)cc2)nc2ccccc12)N1CCN(c2ccccc2O)CC1	-16	14µM*	-14%	?	?
CCOC(=O)C1(CCOc2ccccc2)CCN(Cc2cc(OC)c3c(c2)OCO3)CC1	?	-4%	?	-13%	11µM*
CCn1c2ccccc2c2cnc(N=CN(C)C)c(C#N)c21	-70*	nt	?	-45%	13µM*
CC(=O)c1ccc(Oc2ncnc3sccc23)cc1	-37	i	43%	-3%	10%
Cc1nc(SCC(=O)Nc2cccc(Cl)c2)n[nH]1	-9	-8%[1.46 µM]	0%	-16%	8%
CCOc1ccc(-n2c(=O)c3c4c(sc3n(CC(=O)NC(C)CC)c2=O)CCC4)cc1 (configuration not stated)	9	-6%	-13%	-7%	nt
COc1cc(Nc2nc(SCC(=O)c3ccc(Br)cc3)nc3ccccc23)cc(OC)c1	-62*	?	?	?	nt
COc1ccccc1C(=O)N1CCCC(c2nc(-c3cc(OC)c(OC)c(OC)c3)no2)C1 (configuration not stated)	49	-24%	-24%	-15%	-27%
CN1CCC(OC(=O)c2ccc(Br)cc2)CC1	11	nt	-10%	nt	-23%
Clc1ccc2nc[nH]c2c1	nt	i	nt	-7%	nt
COc1cc(-c2nnc(SC/C=C/c3ccccc3)n2N)cc(OC)c1OC	24	6%	?	11%	-8%
CC1(C)Cc2c(c(N3CCOCC3)nc3snc(N)c23)CO1	-102*	-19%	?	-9%	?
CCCCCCCCCn1c2c(c(=N)c3c1CCC3)CCC2	nt	?	5.6µM*	?	0.89µM*
CC(=O)c1cccc(S(=O)(=O)N2CCN(CCOc3ccccc3)CC2)c1	-61*	nt	?	nt	?
CCCCn1c(N)c(NCC(C)C)c(=O)[nH]c1=O	-91*	10%	-13%	4%	6%
O=C(c1ccc(Cl)cc1)C1CCCN(Cc2ccc3ncccc3c2)C1 (configuration not stated)	-75*	i	?	-23%	?
OC1C(Br)=Cc2ccccc21 (configuration not stated)	nt	16%	nt	-6%	nt
Cn1cnc(S(=O)(=O)N2CCCCC2c2cc(C(=O)NCc3ccc(Cl)c(Cl)c3)no2)c1 (configuration not stated)	45	-9%	0%	-5%	nt
O=C(NCCN1C(=O)S/C(=C/c2cccnc2)C1=O)c1ccc(S(=O)(=O)N2CCCC2)cc1	2	-15%	3%	6%	-27%
CC(=O)NC1C(O)C[C@@](O)(C(=O)O)OC1[C@@H](O)C(O)CO (some centres not stated)	nt	8%	2%	5%	nt
COc1ccc(OCC(=O)NNC(=O)C(=O)Nc2ccccc2)cc1	-1	nt	10%	nt	-17%
COc1ccc2cc3c(N)nn(C(=O)C4CCC(C(C)(C)C)CC4)c3nc2c1 (configuration not stated)	-79*	?	-22%	14µM*	5%[8.37 µM]
COC1=CC(=O)c2c(ccc3ncnc(N)c23)C1=O	-99*	?	2.5µM*	?	?
SMILES	HCMV inh	Vaccinia mCherry	FMDV inh	Vaccinia Venus	HCV inhibitor
Nn1c(Nc2ccccc2)nc2sc3c(c2c1=O)CCC3	-32	-13%	-25%	-10%	13µM*
COc1ccc(C2=Nn3c(nnc3-c3ccccc3Cl)SC2)cc1OC1CCCC1	-94*	nt	32µM*	nt	nt
Cc1cc(C)nc(SCc2nnc(SCC(=O)N3CCCc4ccccc43)n2C)n1	?	-5%	nt	0%	11µM*
COc1ccccc1CNC(=O)CCCc1nnc2n(CC(C)C)c(=O)c3sccc3n12	?	-10%	-19%	-2%	nt
NC(N)=Nc1nc(CSCC/C(N)=N\S(N)(=O)=O)cs1	nt	-11%	1%	1%	nt
Cc1ccc(S(=O)(=O)N(C)C)cc1NC(=S)Nc1ccc2cn[nH]c2c1	-67*	-23%	-8%	-6%	2%
CCn1c2c(c(=N)c3c1CCC3)CCC2	-84*	-11%	-19%	19%	2%
CC(=O)c1ccc(Nc2ccc3cc(S(=O)(=O)N4CCCC4)ccc3n2)cc1	-11	-22%	-13%	-19%	nt
CN(C)S(=O)(=O)c1ccc(Nc2nc(C3CC3)nc3c2nnn3Cc2ccccc2Cl)cc1	-79*	i	5µM*	-19%	?
COc1ccc(N2CCN(CCCNC(=O)c3nnc(Cc4ccccc4Cl)o3)CC2)cc1	-28	-10%	0%	-11%	nt
CC(C)CC(NC(=O)CCCNC(=O)CCC(=O)OC1O[C@H]2OC3(C)CC[C@H]4[C@H](C)CCC(C1C)C24OO3)C(=O)O (some centres not stated)	-63*	-18%	8%	1%	?
CC(C)(C)c1cc(C(=O)NNC(=O)c2ccc(Cl)cc2)no1	-5	i[7.34 µM]	5%	-3%[7.34 µM]	-9%
c1ccc(-c2cn3nc(-c4ccccc4)sc3n2)cc1	nt	-6%	10µM*	-15%	?
COc1cc2c(NC3CCN(C(C)C)CC3)nc(N3CCCN(C)CC3)nc2cc1OCCCN1CCCC1	nt	0.89µM*	nt	1µM*	nt
O=C(c1cc(Br)ccc1O)N(Cc1ccco1)Cc1cccs1	nt	-5%	nt	-15%	nt
CN(C)c1nc(-c2ccc3c(c2)OCO3)nc2ccccc12	nt	nt	15%	nt	nt
O=C(c1ccc(Cl)c([N+](=O)[O-])c1)N(Cc1ccc(Cl)cc1)C1CCS(=O)(=O)C1 (configuration not stated)	-60*	-6%	12%	-1%	?
CN(Cc1ccc(Cl)cc1)C(c1cc2ccccc2o1)c1nnnn1C(C)(C)C (configuration not stated)	-18	-12%	?	-17%	nt
COc1cccc(Nc2ncnc3ccccc23)c1	-10	-25%	nt	-12%	?
COCCn1c(C)cc(C(=O)COC(=O)c2cccnc2SC)c1C	53	-1%	-64%	-13%	8%
Cc1cc([N+](=O)[O-])nn1CC(=O)Nc1ccc(Cl)cn1	-60*	-26%	-8%	-3%	6%
Cc1ccc(-n2ncc3c(SCc4cccnc4)ncnc32)c(C)c1	-84*	-28%	-27%	-18%	11µM*
Cc1cccn2cc(COc3cccc([N+](=O)[O-])c3)nc12	-33	-8%	21%	-12%	-6%
Cc1nc(C)c(-c2csc(Nc3ccc(O)cc3C)n2)s1	-33	1.1µM*	16%	?	4%
O=C(c1cc2ccc3cccnc3c2[nH]1)N1CCN(c2ccc(Cl)cc2)CC1	6	-11%	-23%	-7%	nt
